Reference: PubChem BioAssay AID720504 (National Center for Advancing Translational Sciences (NCATS), 2013)
The whole screen tested about 360,000 compounds, of which about 10,000 (2.8%) were called active. Inconclusive results (about 4%) are left out. The full list was thinned out, with actives kept by preference. Unmarked numbers belong to inactive results. The call rests on the fitted dose curve; in most records, active means well fitted inhibition curve with a large enough effect; inconclusive means small, poorly fitted or top-dose-only effect; inactive means flat fitted curve, though single readings scatter.

Each compound was assayed against Serine/threonine-protein kinase PLK1 (Homo sapiens) (UniProt P53350) (assay: qHTS for Inhibitors of PLK1-PDB (polo-like kinase 1 - polo-box domain): Primary Screen). Settings: Plk1 PBD binding of FITC phosphopeptide, fluorescence polarization.
Chain of Serine/threonine-protein kinase PLK1 (Homo sapiens) (P53350 whole entry, looked up, the tested form may be a part): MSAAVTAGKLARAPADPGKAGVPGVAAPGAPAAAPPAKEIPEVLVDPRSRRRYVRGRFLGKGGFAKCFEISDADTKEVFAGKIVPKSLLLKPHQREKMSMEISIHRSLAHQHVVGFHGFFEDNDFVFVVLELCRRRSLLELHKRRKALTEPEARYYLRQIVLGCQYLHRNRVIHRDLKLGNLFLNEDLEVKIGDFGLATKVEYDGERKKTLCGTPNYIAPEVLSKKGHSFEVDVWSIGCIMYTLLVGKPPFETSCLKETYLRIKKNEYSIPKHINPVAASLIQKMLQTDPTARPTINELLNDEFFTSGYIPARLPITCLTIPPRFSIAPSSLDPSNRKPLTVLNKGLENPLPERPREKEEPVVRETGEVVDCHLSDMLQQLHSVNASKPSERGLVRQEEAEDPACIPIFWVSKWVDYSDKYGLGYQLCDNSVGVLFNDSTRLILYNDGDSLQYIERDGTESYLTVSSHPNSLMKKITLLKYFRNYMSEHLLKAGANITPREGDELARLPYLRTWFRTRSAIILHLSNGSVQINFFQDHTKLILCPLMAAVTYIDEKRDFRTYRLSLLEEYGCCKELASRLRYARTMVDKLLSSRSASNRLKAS
Further: nearly all actives have a fitted effect of over 65% in size.
On the % scale 0 is the no-effect control and ±100 the full control effect; potency means the concentration at half of the fitted maximal effect.
Wherever max response, negative = inhibition is given: series mostly up to about 57 µM.

Row | Structure (SMILES) | Potency | max response, negative = inhibition [%]
1 | CC(C)Sc1ncnc2c1cnn2-c1ccccc1 | – | 2.81
2 | Cc1nn(-c2ccccc2)c2c1C(c1ccc(F)cc1)C(C#N)=C(N)O2 (stereo unspecified) | 23.8 µM (active) | –
3 | COc1ccc(CNC(=O)C(C)n2nc(C)c3c(C)n(-c4ccccc4)nc3c2=O)c(OC)c1 (stereo unspecified) | 26.7 µM (active) | –
4 | COc1cc(/C=N/Nc2ccc(C)cc2)cc(Br)c1O | 29.9 µM (active) | –
5 | O=C(NNC(=S)Nc1ccc(Br)cc1Cl)c1ccco1 | – | -12.7
6 | CN(C)C(=O)N=NC(=O)N(C)C | 1.89 µM (active) | –
7 | COC(=O)c1ccc2c(c1)S(=O)(=O)NC2C (stereo unspecified) | – | -7.33
8 | CSc1ncc(C(=O)NCCCc2ccccc2)c(C)n1 | – | -4.81
9 | COc1ccc(Sc2ccc(NC(=O)c3cccc(Cl)c3)cc2C#N)cc1 | – | 2.16
10 | CCNC(=O)c1cnn(-c2ccccc2)c1-c1ccccc1 | – | -11.7
11 | CCCC(=O)N1CCc2[nH]c3ccccc3c2C1 | 26.7 µM (active) | –
12 | CC(C)c1ccc(NC(=O)Cn2ncc3ccccc32)cc1 | – | 5.15
13 | CC1(C(=O)NS(=O)(=O)c2ccc(C#N)cc2)CCN1C(=O)CC1CCCC1 (stereo unspecified) | – | 1.71
14 | Cc1cc(C)c2cc(C#N)c(N3CCNCC3)nc2c1 | – | -8.16
15 | CC(Sc1nnnn1C1CCCCC1)C(=O)O (stereo unspecified) | 4.23 µM (active) | –
16 | C[C@H]1CN([C@@H](C)CO)S(=O)(=O)c2ccc(-c3cccc(F)c3)cc2O[C@@H]1CN(C)C | – | 2.78
17 | COc1cc2c(=O)n(C)c3ccccc3c2cc1OC | – | -8.91
18 | O=C(NC1CC1)C(Cc1ccccc1)NS(=O)(=O)c1ccccc1F (stereo unspecified) | 23.8 µM (active) | –
19 | COc1ccc(CN2C(=O)C(CC(=O)NCCN3CCOCC3)CC(C(=O)N(C(C)C)C(C)C)=C2C)cc1 (stereo unspecified) | – | 4.68

Row | Structure (SMILES) | Potency | max response, negative = inhibition [%]
20 | CSc1ccccc1C(=O)Nc1cccc(C(C)=O)c1 | 23.8 µM (active) | –
21 | COc1ccc(-c2csc(C(O)c3cccc(Cl)c3)n2)cn1 (stereo unspecified) | – | -6.07
22 | Cc1ccc(S(=O)(=O)N2CC(=O)Nc3ccccc32)cc1C | – | -4.98
23 | OCCN1CCN(c2ncnc3c2ncn3[C@H]2CN(Cc3ccco3)C[C@@H](CO)O2)CC1 | – | -11.1
24 | CC(C)/C=N/NC(=O)c1cc(Br)ccc1O | – | -13.1
25 | CNc1cncc(-c2ccc(NS(C)(=O)=O)cc2)n1 | – | 6.53
26 | COc1ccc(N2C(=O)CC(SC(C)C)C2=O)cc1 (stereo unspecified) | – | -4.56
27 | Cc1ccc(C)c(NC(=O)C2CCCN2C(=O)OC(C)(C)C)c1 (stereo unspecified) | – | -4.64
28 | COc1ccc(C(=O)NCC(=O)N/N=C/c2cccnc2)cc1 | – | -5.97
29 | Cc1c(NC(=O)CSc2nnc(-c3cccnc3)n2N)c(=O)n(-c2ccccc2)n1C | – | -7.37
30 | O=C(Oc1ccccc1Cl)c1ccc(N2CCOCC2)c([N+](=O)[O-])c1 | – | -14.3
31 | CCCNC(=O)C1(C)CCCN(C(=O)c2oc3ccccc3c2C)C1 (stereo unspecified) | – | -5.78
32 | Nc1nc(SCC(=O)Nc2ccc(Cl)c([N+](=O)[O-])c2)n[nH]1 | – | -3.6
33 | COc1ccc(CNC(=O)CCn2cccc2)cc1 | – | 1.6
34 | CC(=O)c1cccc(NC(=O)c2cc(C)nn2-c2ccccc2)c1 | – | 5.02
35 | O=[N+]([O-])c1ccc(N2CCSCC2)cc1O | – | 2.23
36 | Cc1cc(NC(=O)CCC(=O)N(c2cccc(F)c2)C(C(=O)NC2CCCC2)c2ccncc2)no1 (stereo unspecified) | – | -7.93
37 | CCCCC(O)C1=C[N+](=O)CC=C1 (stereo unspecified) | – | -14.2
38 | Nc1ncnc2c1ncn2[C@@H]1O[C@H](C(=O)N2CCSC2)[C@@H](O)[C@H]1O | – | -1.36

Row | Structure (SMILES) | Potency | max response, negative = inhibition [%]
39 | FC(F)(F)c1ccccc1Cc1c(-c2ccccc2)nc2c3ccccc3ccn12 | – | 5.06
40 | COCCn1c(SCC(=O)Nc2ccc(F)cc2F)nc2c(c1=O)SCC2 | – | 10.8
41 | Cn1c(=O)[nH]c(=O)c2c1nc(N(CCO)Cc1ccccc1)n2Cc1ccccc1Cl | – | -7.01
42 | CCC(Oc1ccccc1)C(=O)OCC(=O)Nc1c(C)nn(-c2ccccc2)c1C (stereo unspecified) | – | -0.819
43 | Cc1cc([N+](=O)[O-])c(N2CCC[C@@H]2C(=O)O)c([N+](=O)[O-])c1 | – | -4.11
44 | O=C(NC1CCN(C(=S)NCc2ccco2)CC1)c1ccc(F)cc1 | 23.8 µM (active) | –
45 | C[C@H](CO)N1C[C@H](C)[C@H](CN(C)C(=O)Nc2ccc3c(c2)OCO3)Oc2ncc(Br)cc2C1=O | – | -14.4
46 | COc1ccc(/C=N/NC(=O)C(C)N(c2ccc(OC)cc2)S(C)(=O)=O)cc1 (stereo unspecified) | 26.7 µM (active) | –
47 | O=C(CN1C(=O)C2C3C=CC(C3)C2C1=O)Nc1nc(-c2ccccn2)cs1 (stereo unspecified) | – | -7.14
48 | COC(=O)c1ccc(/C=C2/C(=O)Oc3ccccc32)cc1 | – | -0.125
49 | CC1(Oc2ccc(Cl)cc2)CCN(Cc2csc3ccccc23)C1 (stereo unspecified) | – | -4.39
50 | CCOc1ccc(C2/C(=C(/O)c3ccc4c(c3)CC(C)O4)C(=O)C(=O)N2CCCn2ccnc2)cc1 (stereo unspecified) | – | -16.9
51 | CCOc1cc(/C=N/NC(=O)c2c(C)nc3ccc(Cl)cn23)ccc1O | – | -0.787
52 | COc1ccc(NC(=O)c2sc(=O)n(Cc3ccc(S(=O)(=O)N(C)C)cc3)c2C)cc1 | – | -0.145
53 | Cc1nn(C(=O)c2ccoc2C)c(N)c1-c1ccccc1 | – | -3.12
54 | COc1ccc(-c2cc(C(=O)N3CCN(c4ccc(F)cc4)CC3)no2)cc1 | – | -9.29
55 | CCCn1c(C)cc(C(=O)COC(=O)c2c(C)nn(-c3ccccc3)c2C)c1C | – | 0.347
56 | Cc1ccc(Cn2c(C)c(C(=O)NCc3ccccc3C(F)(F)F)sc2=O)cc1 | – | -12.2
